Screen size: about 310,000 compounds; about 14,000 (4.5%) showed an effect of 50% or more. The effect is printed as a negative number. The sample holds strong results, similar compounds and a random draw of the others, so the mix is not that of the screen.
target: human ether-à-go-go-related gene (hERG) potassium channel (human, UniProt Q12809); assay: primary screen, population patch clamp on CHO cells stably expressing hERG; higher = less effect of the substance
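Also: peak tail current of the secondary pulse compared with the same well before compound.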

Chain of human ether-à-go-go-related gene (hERG) potassium channel (Q12809 whole entry, looked up): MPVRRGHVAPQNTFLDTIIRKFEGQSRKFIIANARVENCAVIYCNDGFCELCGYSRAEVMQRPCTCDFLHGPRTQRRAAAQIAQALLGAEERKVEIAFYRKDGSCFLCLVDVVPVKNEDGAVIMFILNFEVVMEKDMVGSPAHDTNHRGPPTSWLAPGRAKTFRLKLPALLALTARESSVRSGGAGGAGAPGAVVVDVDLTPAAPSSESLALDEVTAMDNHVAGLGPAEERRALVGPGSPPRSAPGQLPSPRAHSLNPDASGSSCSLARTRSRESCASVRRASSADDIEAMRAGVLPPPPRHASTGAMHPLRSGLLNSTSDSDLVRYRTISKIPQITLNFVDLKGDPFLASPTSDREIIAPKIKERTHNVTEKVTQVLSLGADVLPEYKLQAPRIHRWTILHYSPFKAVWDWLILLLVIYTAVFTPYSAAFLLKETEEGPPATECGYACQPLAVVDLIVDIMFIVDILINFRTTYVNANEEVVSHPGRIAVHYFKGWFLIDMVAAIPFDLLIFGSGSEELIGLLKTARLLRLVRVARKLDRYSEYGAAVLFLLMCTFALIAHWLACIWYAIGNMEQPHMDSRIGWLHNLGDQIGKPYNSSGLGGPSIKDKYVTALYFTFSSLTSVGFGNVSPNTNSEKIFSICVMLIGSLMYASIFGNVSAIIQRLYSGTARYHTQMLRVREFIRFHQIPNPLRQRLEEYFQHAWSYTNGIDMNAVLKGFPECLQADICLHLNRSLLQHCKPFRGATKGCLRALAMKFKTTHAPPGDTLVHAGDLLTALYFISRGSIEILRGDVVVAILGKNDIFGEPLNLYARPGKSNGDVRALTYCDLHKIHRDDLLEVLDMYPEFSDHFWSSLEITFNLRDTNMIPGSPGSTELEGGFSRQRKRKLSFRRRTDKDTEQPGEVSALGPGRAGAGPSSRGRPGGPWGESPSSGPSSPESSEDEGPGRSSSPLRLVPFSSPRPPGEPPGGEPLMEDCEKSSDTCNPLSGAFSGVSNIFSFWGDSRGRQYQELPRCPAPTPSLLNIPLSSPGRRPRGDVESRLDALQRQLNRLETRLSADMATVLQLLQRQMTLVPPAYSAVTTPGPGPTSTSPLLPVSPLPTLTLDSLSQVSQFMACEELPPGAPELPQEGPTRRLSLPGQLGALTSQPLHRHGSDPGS

SMILES | hERG current change (%, negative = inhibition) at 10uM
CCN(CC)C(=O)C(=O)c1cccn1-c1ccc(C#N)cc1 | -18.8%
CCCCCN(C(=O)CCC(=O)OCC(=O)N(CC#N)c1ccccc1)c1c(N)n(CCCC)c(=O)[nH]c1=O | -0.196%
COc1ccc(C(=O)/C=C/c2cccc(OCc3ccccc3)c2)cc1CSCC(=O)O | 7.09%
O=[N+]([O-])c1ccc(S(=O)(=O)N(CC(O)CN2CCCCC2)c2ccccc2)cc1 (stereo not shown) | -80.9%
Cc1ccc(C)c(-n2nnnc2SCC(=O)NCC2CCCO2)c1 (stereo not shown) | -4.18%
O=C(CCN1C(=O)c2cccc3cccc(c23)C1=O)N1CCOCC1 | 19.9%
CCc1cccc(NC(=O)c2cnn(-c3ccccc3)c2C)c1 | -56%
Cc1ccccc1CSCCNC(=O)CSCc1ccc([N+](=O)[O-])cc1 | -51.3%
CCOC(=O)NNc1ccccc1 | 6.88%
CCOC(=O)c1ccc(P(=O)(c2ccccc2)c2ccccc2)cc1 | -18.2%
O=C1N=C(N2CCN(c3cccc4ccccc34)CC2)S/C1=C/c1cccs1 | 11.9%
CC(O)c1nc2ccccc2n1CC(=O)Nc1ccc(F)cc1Cl (stereo not shown) | 14.2%
CC(NCc1ccc(Cl)cc1)C(O)c1ccccc1.Cl (stereo not shown) | 0.613%
CCCc1nnc(NC(=O)CCC(=O)N2CCN(CCOc3ccc(C)cc3)CC2)s1 | -51.2%
CC1(C(=O)NC2CCCCC2)CCC(=O)N1Cc1cccs1 (stereo not shown) | -0.227%
S=c1[nH]nc(-c2ccc(Cl)cc2)n1-c1cccnc1 | 23.5%
COc1ccc(-c2nnc(N3CCCCC3)c3ccccc23)cc1 | -47.3%
CCn1ncc(Br)c1C(=O)NC(C)c1ccccc1 (stereo not shown) | 3.91%
CC(C)C(NC(=O)c1c(F)cccc1F)C(=O)N1CCN(c2ccccc2F)CC1 (stereo not shown) | -1.76%
COc1ccc(C2=CC(c3c(C)nn(-c4ccccc4)c3Cl)n3nnnc3N2)cc1OC (stereo not shown) | 11.4%

SMILES | hERG current change (%, negative = inhibition) at 10uM
CCCSc1nc2sc3c(c2c(=O)n1CC)CC(C)(C)OC3 | 3.41%
COc1cccc2c(=O)c(C(=O)O)c[nH]c12 | -0.514%
COc1ccc(/C=N/NC(=O)c2ccncc2)cc1OC | 15.5%
O=C(C1=C[C@@H](c2coc3ccccc3c2=O)C[C@@H](OCCCCO)O1)N1CCN(Cc2ccc3c(c2)OCO3)CC1 | -49.7%
Cc1ccc(CN2CCN(Cc3cccn3-c3ccccn3)CC2CCO)cc1 (stereo not shown) | -82%
COc1ccc(OC)c(NC(=O)CCN2CCN(Cc3ccccc3)CC2)c1.Cl | -32.9%
COc1ccc(OC)c(S(=O)(=O)NC(C)c2ccc(-n3ccnc3)cc2)c1 (stereo not shown) | -25.1%
CC1CCN(c2nc3c(=O)[nH]c(N)nc3n2[C@@H]2O[C@H](CO)[C@@H](O)[C@H]2O)CC1 | 13.6%
CCCn1c(=O)c2c(nc(Br)n2CCC)n(C)c1=O | -1.31%
CCOc1ccc(/C=N/NC(=O)c2ccc(O)cc2)cc1CN1CC2CC(C1)c1cccc(=O)n1C2 (stereo not shown) | 4.7%
O=C(O)c1cccc(Oc2ncnc3sc4c(c23)CCCC4)c1 | 34.5%
O=C(Nc1ccc(Cl)cc1)c1cc(S(=O)(=O)N2CCOCC2)cs1 | -51.2%
Cc1cc(C(=O)C(=O)O)c(C)n1-c1ccc(Cl)cc1 | -43.4%
O=C(OCCCc1cc2ccccc2c(=O)o1)c1ccc(F)cc1 | -37.9%
COc1ccc(CCNC(=O)CCS(=O)(=O)c2ccc3c(c2)NC(=O)CO3)cc1OC | 14.5%
COc1ccccc1NS(=O)(=O)c1cc(-c2cc(C)no2)ccc1OC | -5.52%
Cc1onc(-c2c(Cl)cccc2Cl)c1C(=O)NC(=S)N1CCOCC1 | 6%
O=C(N/N=C/c1cn(CC(=O)N2CCOCC2)c2ccccc12)c1cccnc1 | 16.3%
O=C(NCC1CCCO1)C1CCN(C(=O)c2ccc(Cl)cc2)CC1 (stereo not shown) | -1.73%
COc1cccc(CN2CCN(Cc3nc(C(C)C)cs3)CC2CCO)c1 (stereo not shown) | -73.7%

SMILES | hERG current change (%, negative = inhibition) at 10uM
COc1ccc(C(NC(N)=O)c2ccccc2)cc1 (stereo not shown) | 10.3%
CCC(=O)Nc1nnc(S(=O)(=O)N2CCCC2)s1 | 8.85%
CCC(CC)C(=O)Nc1ccc([N+](=O)[O-])cn1 | 10.8%
CS(=O)(=O)NCCCNc1ccc(C(F)(F)F)cc1[N+](=O)[O-] | -35.1%
CN(C)CCCNC1=CC(=O)CC(c2ccccc2)C1 (stereo not shown) | 3.58%
Cc1cc(S(=O)(=O)Nc2cccc(Cl)c2)c(C)s1 | 8.15%
Cc1ccc(C(c2nnnn2Cc2cccs2)N2CCN(Cc3ccc4c(c3)OCO4)CC2)cc1 (stereo not shown) | -75.3%
CCOC(=O)[C@H]1[C@H]2COc3cc(OC)ccc3[C@@H]2N2C(=O)c3cc(OC)c(OC)cc3NC(=O)[C@@]12C | -2.44%
N#CSc1ccc2oc(C3=NCCN3)cc2c1 | 0.521%
CCc1cccc(NC(=O)C2CCCN(c3ncnc4c3nc3n4CCCCC3)C2)c1 (stereo not shown) | -46.4%
C=C(C)C(=O)N1CC2(CC(c3cccc(NC(=O)/C(C)=C\C)c3)=NO2)C[C@H]1C(N)=O (stereo partly shown) | 2.26%
COc1ccc(NC(=O)C(=O)N/N=C/c2cccnc2)c(OC)c1 | 21.3%
Cc1ccc(C(CNS(=O)(=O)c2ccc(C)cc2)N2CCN(C)CC2)cc1 (stereo not shown) | -62.8%
CC(C)C(c1nnnn1Cc1ccc(F)cc1)N1CCN(C(=O)c2ccco2)CC1 (stereo not shown) | -49.1%
O=S(=O)(c1ccc(NC(=S)N/N=C/c2c3ccccc3cc3ccccc23)cc1)N1CCOCC1 | 8.09%
CCN1CCN(c2nc3sc4c(c3c(=O)n2-c2ccc(OC)cc2)CCCCC4)CC1 | -60.3%
Cc1cccc(-n2c(O)c(C=NC3CCS(=O)(=O)C3)c3ccccc3c2=O)c1C (stereo not shown) | -54.1%
O=C(COC(=O)c1ccc2ncsc2c1)NCc1ccc(Cl)cc1 | -4.62%

Reference: article PMC4336329 (PLoS ONE, 2015)
